According to PubChem BioAssay AID1508637 (National Center for Advancing Translational Sciences (NCATS), 2021):
Results filed as inconclusive are left out. Active and inactive are the calls of the source. Calls follow the shape of the dose curve; as a rule, active = well fitted inhibition curve with a large enough effect; inconclusive = small, poorly fitted or top-dose-only effect; inactive = flat fitted curve, though single readings scatter. Starred links: 1 amine or outer side, 2 acyl side, 3 side chain; linkers in the order of their positions; H or OH if unused. Positions of bridges follow the written chain, without caps; N, C: chain ends. Non-standard residues stand in square brackets, D forms with d. Residues, ends and D or L forms follow the SMILES beside them. Chains are numbered I, II in the order given. ξ: configuration not given here. *: point of attachment. Actinocin(9to1) = Cc1c2oc3c(C)ccc(C(=O)[*:1])c3nc-2c(C(=O)[*:2])c(N)c1=O; ξNMeV = CNC(C(=O)O)C(C)C; Cbz = O=C(OCc1ccccc1)*; ξV = CC(C)C(N)C(=O)O; Sar = CNCC(=O)O

Experiment: qHTS for characterization and localization of zebrafish homologs of the human ABCB1 multidrug transporter: empty vector transfected cells
Conditions: empty vector transfected control cells, CellTiter-Glo luminescence viability, 72 h; series mostly up to 46.1 µM
From the text: The zebrafish has emerged as a potential model to study the blood-brain barrier (BBB) given its similarities with mammalian systems. However, little information has been available with regard to homologous ATP-binding cassette transporters expressed at the zebrafish BBB. Two transporters that are highly expressed at the human BBB are P-glycoprotein (P-gp, encoded by the ABCB1 gene) and ABCG2 (encoded by the ABCG2 gene). In this study, we focus on characterization of P-gp homologs in the zebrafish, which has two genes that are homologous to human ABCB1 - abcb4 and abcb5. We generated stably-transfected cell lines to determine their substrate specificities. […] Zebrafish abcb4 also colocalized with claudin 5 expression in brain endothelial cells.
A high-throughput screen was performed as previously described on empty vector transfected cells, P-gp-overexpressing MDR-19 cells and cells transfected with full-length zebrafish abcb4 (ZF Abcb4) or abcb5 (ZF Abcb5). Briefly, cells were plated into 1536-well plates at a density of 500 cells/well in 5 uL media. P-gp substrate compounds (approximately 90) selected from our previous study were then added at varying concentrations using a 1536-head pin tool (Kalypsis, San Diego, CA) and plates were incubated at 37C in 5% CO2 for 72 h. CellTiter-Glo reagent (Promega) was dispensed into the wells, incubated for 5 min and luminescence was read on a ViewLux instrument (Perkin-Elmer).
Cytotoxic compounds were defined as those that yielded a curve class of -1.1, -1.2, -2.1, -2.2, -2.3, or -2.4, a maximum response of >50% and an AC50 of < 10 uM. All compounds from screening analysis were tested in Vector (empty vector control), MDR-19 (P-gp overexpressing), zebrafish abcb4 (ZF Abcb4) and abcb5 (ZF Abcb5) expression cell lines.
1. Tobie D Lee, Olivia W Lee, Kyle R Brimacombe, Lu Chen, Rajarshi Guha, Sabrina Lusvarghi, Bethilehem G Tebase, Carleen Klumpp-Thomas, Robert W Robey, Suresh V Ambudkar, Min Shen, Michael M Gottesman, Matthew D Hall. A High-Throughput Screen of a Library of Therapeutics Identifies Cytotoxic Substrates of P-glycoprotein. Mol Pharmacol. 2019, Nov;96(5):629-640.

Structure (SMILES) | Potency
Cc1cc(Nc2cc(N3CCN(C)CC3)nc(Sc3ccc(NC(=O)C4CC4)cc3)n2)n[nH]1 | 6620 nM (active)
CO[C@H]1/C=C/C=C/C=C/C[C@H](OC(=O)[C@@H](C)NC(=O)C2CCCCC2)[C@H](C)[C@@H](O)/C(C)=C/CCc2cc(O)cc(c2)NC(=O)C1 | 277 nM (active)
CCn1c(-c2nonc2N)nc2c(C#CC(C)(C)O)ncc(OC[C@H]3CCCNC3)c21 | 1180 nM (active)
CC[n+]1c(-c2ccccc2)c2cc(N)ccc2c2ccc(N)cc21 | 332 nM (active)
Cc1cc(N)c2ccccc2[n+]1CCCCCCCCCC[n+]1c(C)cc(N)c2ccccc21 | 5900 nM (active)
Cc1nc(Nc2n[nH]c3c2CN(C(=O)N[C@H](CN(C)C)c2ccccc2)C3(C)C)c2sccc2n1 | 41.8 nM (active)
Cc1c2oc3c(C)ccc(C(=O)N[C@@H]4C(=O)NC(C(C)C)C(=O)N5CCC[C@H]5C(=O)N(C)CC(=O)N(C)C(C(C)C)C(=O)O[C@@H]4C)c3nc-2c(C(=O)N[C@@H]2C(=O)NC(C(C)C)C(=O)N3CCC[C@H]3C(=O)N(C)CC(=O)N(C)C(C(C)C)C(=O)O[C@@H]2C)c(N)c1=O (some centres not stated) (I: T[ξV]P[Sar][ξNMeV] / II: T[ξV]P[Sar][ξNMeV]; ester I:1-I:C, II:1-II:C; linker I:N-II:N via Actinocin(9to1)) | 7.4 nM (active)
CC(NCc1ccc2c(c1)nc(NC(=O)c1ccc(-c3cn[nH]c3)s1)n2CC(C)(C)O)C(C)(C)C (configuration not stated) | 332 nM (active)
C[C@@H]1O[C@@H](O[C@H]2[C@@H](OC(=O)[C@]34CCC(C)(C)CC3C3=CCC5[C@@]6(C)C[C@H](O)[C@H](O[C@@H]7O[C@H](CO)[C@@H](O)[C@H](O)[C@H]7O[C@@H]7OC[C@@H](O)[C@H](O)[C@H]7O)[C@@](C)(C(=O)O)C6CC[C@@]5(C)[C@]3(C)CC4)OC[C@H](O)[C@@H]2O)[C@H](O)[C@H](O)[C@H]1O[C@@H]1OC[C@@H](O)[C@H](O)[C@H]1O (some centres not stated) | 1980 nM (active)
CC(C)C[C@@H](C=O)NC(=O)[C@H](CC(C)C)NC(=O)[C@H](CC(C)C)NC(=O)OCc1ccccc1 (Cbz-Leu-Leu-Leu-aldehyde) | 1320 nM (active)
CC(=O)C1(O)Cc2c(O)c3c(c(O)c2C(OC2CC(N)C(O)C(C)O2)C1)C(=O)c1c(O)cccc1C3=O (configuration not stated) | 41.8 nM (active)
COCCn1c2c([n+](Cc3cnccn3)c1C)C(=O)c1ccccc1C2=O | 16.6 nM (active)
C=CCNC1=C2CC(C)CC(OC)C(O)C(C)/C=C(\C)C(OC(N)=O)C(OC)/C=C/C=C(\C)C(=O)NC(=CC1=O)C2=O (configuration not stated) | 1480 nM (active)
CCN(CCCO)CCCOc1ccc2c(Nc3cc(CC(=O)Nc4cccc(F)c4)[nH]n3)ncnc2c1 | inactive
COc1ccc(CC2C(=O)NC(C)C(=O)N(C)C3Cc4ccc(cc4)Oc4cc(ccc4OC4OC(CO)C(O)C(O)C4O)CC(C(=O)NC(C)C(=O)NC(C)C(=O)N2C)N(C)C3=O)cc1 (configuration not stated) | 88.8 nM (active)
NC(=O)Nc1cc(-c2ccc(CN3CCOCC3)c(F)c2)sc1C(=O)N[C@H]1CCCNC1 | 469 nM (active)
COc1cccc2c1C(=O)c1c(O)c3c(c(O)c1C2=O)C[C@@](O)(C(=O)CO)C[C@H]3O[C@H]1C[C@H](N)[C@@H](O)[C@H](C)O1 | 105 nM (active)
